Assay results: PubChem BioAssay
“And” between values parts separate entries of the source, which are not always exact repeats. Equal values may be shown once. For part of these data: Results with a measured potency or affinity are listed apart. The source made the active and inactive calls.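 How the source made its calls, unless noted: active means thallium flux through the channel raised or lowered by more than 3 SD from vehicle-only wells, actives on both sides; inactive means the rest.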

What was measured:
[1] = compounds altering viability of human ES cells (AID 493140; call rule not given here;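 further: cells exposed to compounds for four days before counting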); details: human embryonic stem cell survival screen; stronger effect = higher value
[2] = signal quenchers or enhancers, Cy5 substrate/SSB – biochemical, NIH Clinical Collection, E. coli SSB, artefact control for HCV NS3 helicase inhibitor project (AID 743268; call rule not given here); details: Cy5-oligo bound E. coli SSB, fluorescence interference
[3] = modulation of C. elegans fzo-1 (AID 1259413; call rule not given here;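 further: fzo-1 mutant C. elegans worms in liquid wells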); details: C. elegans fzo-1 modulator screen, mean read-out; stronger effect = higher value
F380Y/beta1 = test: BK channel mutant inhibitors and activators – cell-based, U2OS BacMam, thallium flux, beta subunits, selectivity assay, profiling panel (AID 1259406); details: U2OS BacMam BK variants, at 30 µM;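 further: initial slope of Thallos dye fluorescence rise after thallium is added; log ratio against the mean of 0.3% DMSO vehicle wells on the same plate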
F380Y/beta4 = test: as above; details: U2OS BacMam BK variants, at 30 µM
R275C = test: as above; details: U2OS BacMam BK variants, at 30 µM
R275C/beta1 = test: as above; details: U2OS BacMam BK variants, at 30 µM
R275C/beta2Delta = test: as above; details: U2OS BacMam BK variants, at 30 µM
R275C/beta4 = test: as above; details: U2OS BacMam BK variants, at 30 µM
R275C/Slo1WT/beta2 = test: as above; details: U2OS BacMam BK variants, at 30 µM
[4] = P. berghei load reduction in hepatocytes – cell-based, HepG2, luciferase luminescence, HepG2 viability, primary screen (AID 624349; in the data active means parasite load remaining mostly below about 12%, no sharp cut-off; inactive means mostly above about 10%;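 further: 100% = mean of DMSO negative control wells on the same plate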); details: P. berghei liver stage in HepG2, luciferase luminescence, concentration not given here; parasite load remaining: stronger effect = lower value; viability: measured here: HepG2 viability without parasites
[5] = galactose survival enhancers in mitochondrial complex I cybrids – cell-based, galactose medium, ATP luminescence, primary screen (AID 1645843;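 active means z-score of at least 1.8 in each of two replicates, scored against plate mean and spread of sample wells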;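 further: positive z means more ATP and so rescue of galactose-driven cybrid death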); details: complex I mutant cybrid cells, 72 h, stronger effect = higher value
[6] = blockers of polyQ-driven CASP3 activation – cell-based (AID 1583); details: polyglutamine-induced caspase-3 activation, cell assay; stronger effect = higher value;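 tested at 10 µM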
[7] = yeast 75Q aggregation reduction – 75Q-TubU reporter (AID 1593); details: Yeast 75Q polyglutamine aggregation reporter
[8] = restoration of touch response, mutant HTT neurons – whole organism, C. elegans mechanosensory neurons, N-terminal huntingtin (AID 1599); details: C. elegans polyQ-huntingtin mechanosensory neurons, stronger effect = higher value
[9] = blockers of cytochrome c efflux from mitochondria – biochemical, purified mitochondria (AID 1603); details: stronger effect = lower value;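 further: mouse liver mitochondria challenged with calcium chloride; signal normalized to the plate average as 100%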
[10] = polyglutamine aggregate formation blockers (AID 1604); details: polyglutamine-induced protein aggregation inhibition assay; stronger effect = higher value; tested at 2.5 µM
[11] = glutamate transport activators, MN-1 cells, MN-1 cell line (AID 1612); details: MN-1 motor neuron cells, stronger effect = higher value;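 further: tested at 1 µM final; 0% = mean of DMSO vehicle wells on each plate; positive means more glutamate uptake than control and negative means less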
[12] = 75Q-TubH aggregate inhibition, S. cerevisiae, yeast (AID 1616); details: S. cerevisiae 75Q-TubH polyglutamine aggregation suppression; stronger effect = higher value

COc1ccc([C@@H]2Sc3ccccc3N(CCN(C)C)C(=O)[C@@H]2OC(C)=O)cc1
inactive: survival [1] 19.4 | fluorescence ratio [2] 0.95 | mean signal [3] 243 | log fold change Tl+ flux (F380Y/beta1) 0.0592 | log fold change Tl+ flux (F380Y/beta4) 0.0311 | log fold change Tl+ flux (R275C) -0.0404 | log fold change Tl+ flux (R275C/beta1) 0.0836 | log fold change Tl+ flux (R275C/beta2Delta) 0.0243 | log fold change Tl+ flux (R275C/beta4) 0.104 | log fold change Tl+ flux (R275C/Slo1WT/beta2) 0.0487

CC(C)C1CCC(C(=O)N[C@H](Cc2ccccc2)C(=O)O)CC1 (some centres not stated)
active: log fold change Tl+ flux (R275C/beta4) 0.0835
68.8% and 167%: viability [4]
inactive: parasite load remaining [4] 83.5% and 55.1% | fluorescence ratio [2] 1.01 | mean signal [3] 221 | z-score [5] -0.11 | log fold change Tl+ flux (F380Y/beta1) 0.0965 | log fold change Tl+ flux (F380Y/beta4) 0.075 | log fold change Tl+ flux (R275C) -0.00833 | log fold change Tl+ flux (R275C/beta1) 0.0383 | log fold change Tl+ flux (R275C/beta2Delta) 0.0438 | log fold change Tl+ flux (R275C/Slo1WT/beta2) 0.0201

CCCCCCCCCCC[C@@H](C[C@@H]1OC(=O)[C@H]1CCCCCC)OC(=O)[C@H](CC(C)C)NC=O
inactive: parasite load remaining [4] 74.9% | fluorescence ratio [2] 1.04 | mean signal [3] 258 | z-score [5] 0.54 | log fold change Tl+ flux (F380Y/beta1) 0.0468 | log fold change Tl+ flux (F380Y/beta4) 0.0138 | log fold change Tl+ flux (R275C) -0.0306 | log fold change Tl+ flux (R275C/beta1) -0.0228 | log fold change Tl+ flux (R275C/beta2Delta) -0.0121 | log fold change Tl+ flux (R275C/beta4) -0.0426 | log fold change Tl+ flux (R275C/Slo1WT/beta2) -0.00736
74.1%: viability [4]

C[C@H]1C[C@@H]2[C@H]([C@@H](O)C[C@@]3(C)[C@H]2CC[C@]3(O)C(=O)CO)[C@@]2(C)C=CC(=O)C=C12
inactive: survival [1] 11.9 | fluorescence ratio [2] 1.07 | mean signal [3] 290 | z-score [5] -0.075 and 0.335 | log fold change Tl+ flux (F380Y/beta1) 0.0255 | log fold change Tl+ flux (F380Y/beta4) -0.0167 | log fold change Tl+ flux (R275C) -0.0399 | log fold change Tl+ flux (R275C/beta1) -0.0807 | log fold change Tl+ flux (R275C/beta2Delta) 0.0437 | log fold change Tl+ flux (R275C/beta4) -0.00754 | log fold change Tl+ flux (R275C/Slo1WT/beta2) 0.0152

CCOc1ccc2ccccc2c1C(=O)N[C@@H]1C(=O)N2[C@@H]1SC(C)(C)[C@@H]2C(=O)O
inactive: survival [1] 3.33 | parasite load remaining [4] 85.4% and 87.9% | fluorescence ratio [2] 1.06 | mean signal [3] 253 | z-score [5] 0.835 | log fold change Tl+ flux (F380Y/beta1) -0.0293 | log fold change Tl+ flux (F380Y/beta4) -0.0322 | log fold change Tl+ flux (R275C) -0.00323 | log fold change Tl+ flux (R275C/beta1) 0.00845 | log fold change Tl+ flux (R275C/beta2Delta) 0.0249 | log fold change Tl+ flux (R275C/beta4) -0.041 | log fold change Tl+ flux (R275C/Slo1WT/beta2) 0.0157
103% and 91.5%: viability [4]

C[C@]12CCC(=O)C=C1CC[C@@H]1[C@@H]2C(=O)C[C@@]2(C)[C@H]1CC[C@]2(O)C(=O)CO
inactive: survival [1] 29.6 | parasite load remaining [4] 29.2% and 101% and 66.2% | fluorescence ratio [2] 0.97 | mean signal [3] 220 | z-score [5] 0.195 | log fold change Tl+ flux (F380Y/beta1) -0.034 | log fold change Tl+ flux (F380Y/beta4) -0.00179 | log fold change Tl+ flux (R275C) -0.0438 | log fold change Tl+ flux (R275C/beta1) -0.0165 | log fold change Tl+ flux (R275C/beta2Delta) -0.0316 | log fold change Tl+ flux (R275C/beta4) 0.0193 | log fold change Tl+ flux (R275C/Slo1WT/beta2) 0.0155
48% and 86.7% and 71%: viability [4]

COc1cc(NC(C)CCCN)c2ncccc2c1 (configuration not stated)
18.8%: inhibition [6]
inactive: survival [1] 5.33 | fluorescence ratio [2] 0.96 | mean signal [3] 225 | z-score [5] -1.43 and -2.4 | log fold change Tl+ flux (F380Y/beta1) -0.102 | log fold change Tl+ flux (F380Y/beta4) -0.0853 | log fold change Tl+ flux (R275C/beta1) 0.0817 | log fold change Tl+ flux (R275C/beta2Delta) 0.0117 | log fold change Tl+ flux (R275C/beta4) 0.0128 | log fold change Tl+ flux (R275C/Slo1WT/beta2) -0.0635
active: log fold change Tl+ flux (R275C) -0.164
-1.37%: glutamate uptake change [11]
78.1%: inhibition of aggregation [10]
0: rescue above control [8]
0.68: cytochrome c release ratio [9]
1.22: aggregation suppression score [12]
1.79: score [7]

Cn1c(=O)c2[nH]cnc2n(C)c1=O
0.779: aggregation suppression score [12]
1.11: score [7]
68.2%: inhibition of aggregation [10]
1.91: rescue above control [8]
-19.2%: glutamate uptake change [11]
inactive: survival [1] 4.08 and 2.17 | mean signal [3] 256 | z-score [5] 0.425 and 0.475 and 0.2 | log fold change Tl+ flux (F380Y/beta1) 0.00494 | log fold change Tl+ flux (F380Y/beta4) -0.00644 | log fold change Tl+ flux (R275C) 0.000907 | log fold change Tl+ flux (R275C/beta1) 0.0503 | log fold change Tl+ flux (R275C/beta2Delta) -0.00245 | log fold change Tl+ flux (R275C/beta4) 0.0294 | log fold change Tl+ flux (R275C/Slo1WT/beta2) 0.0554
9.69%: inhibition [6]
0.95: cytochrome c release ratio [9]

C[C@@H]1O[C@@H](OC[C@H]2O[C@@H](Oc3c(-c4ccc(O)c(O)c4)oc4cc(O)cc(O)c4c3=O)[C@H](O)[C@@H](O)[C@@H]2O)[C@H](O)[C@H](O)[C@H]1O
48.6%: inhibition of aggregation [10]
inactive: parasite load remaining [4] 117% | fluorescence ratio [2] 0.95 | mean signal [3] 242 | log fold change Tl+ flux (F380Y/beta1) 0.04 | log fold change Tl+ flux (F380Y/beta4) -0.0248 | log fold change Tl+ flux (R275C) 0.0426 | log fold change Tl+ flux (R275C/beta1) -0.0081 | log fold change Tl+ flux (R275C/beta2Delta) 0.00535 | log fold change Tl+ flux (R275C/beta4) -0.00112 | log fold change Tl+ flux (R275C/Slo1WT/beta2) 0.0255
13.8: rescue above control [8]
3.3%: inhibition [6]
32.8%: glutamate uptake change [11]
1.08: cytochrome c release ratio [9]
0.985: aggregation suppression score [12]
1.12: score [7]
84.5%: viability [4]

CCS(=O)(=O)CCn1c([N+](=O)[O-])cnc1C
inactive: survival [1] 3.33 | fluorescence ratio [2] 0.97 | mean signal [3] 232 | z-score [5] 0.655 and 0.575 | log fold change Tl+ flux (F380Y/beta1) 0.0365 | log fold change Tl+ flux (F380Y/beta4) -0.041 | log fold change Tl+ flux (R275C) 0.0103 | log fold change Tl+ flux (R275C/beta1) -0.0101 | log fold change Tl+ flux (R275C/beta2Delta) -0.0183 | log fold change Tl+ flux (R275C/beta4) -0.0453 | log fold change Tl+ flux (R275C/Slo1WT/beta2) -0.0158

CC[C@H](C)C(=O)O[C@H]1C[C@H](O)C=C2C=C[C@H](C)[C@H](CC[C@@H](O)C[C@@H](O)CC(=O)O)[C@H]21
77.5%: viability [4]
inactive: parasite load remaining [4] 98.4% | fluorescence ratio [2] 1.01 | mean signal [3] 245 | z-score [5] 0.175 | log fold change Tl+ flux (F380Y/beta1) -0.03 | log fold change Tl+ flux (F380Y/beta4) 0.0119 | log fold change Tl+ flux (R275C) -0.0381 | log fold change Tl+ flux (R275C/beta1) -0.014 | log fold change Tl+ flux (R275C/beta2Delta) 0.0137 | log fold change Tl+ flux (R275C/beta4) -0.0312 | log fold change Tl+ flux (R275C/Slo1WT/beta2) -0.0454
